Measured values as given in PubChem BioAssay (Tox21).
Results filed as inconclusive are left out. Calls of active or inactive are those of the source. Unless noted, calls follow the shape of the dose curve; as a rule, active = well fitted curve in the direction sought with a large enough effect in the repeat runs; inconclusive = weak or mixed curves; inactive = no such curve, though single readings can be large; an effect the other way counts as inactive or inconclusive.

Columns and labels:
[1] = qHTS assay to identify small molecule antagonists of the estrogen receptor alpha (ER-alpha) signaling pathway using the BG1 cell line in the presence of 0.1 nM 17-beta-estradiol - cell viability counter screen (AID 1259241); also: nearly all actives have a fitted effect of over 40% in size
How it was run: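 Measures cytotoxicity alongside the ER-alpha antagonist readout: VM7Luc4E2 cells, charcoal-stripped serum, 0.1 nM 17beta-estradiol final, 22 hr compound incubation at 37C, CellTiter-Fluor fluorescence.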

[2] = qHTS assay to identify small molecule antagonists of the androgen receptor (AR) signaling pathway using the MDA cell line in the presence of 0.5 nM R1881 - cell viability counter screen (AID 1259242); also: nearly all actives have a fitted effect of over 45% in size
How it was run: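 Fluorescence from CellTiter-Fluor, which reports protease activity of live cells, was read 30 min after reagent addition to MDA-kb2 cells that had been incubated 16 hr with compound and 0.5 nM R1881.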

[3] = target: Estrogen receptor (Homo sapiens) (UniProt P03372); assay: qHTS assay to identify small molecule antagonists of the estrogen receptor alpha (ER-alpha) signaling pathway using the BG1 cell line in the presence of 0.1 nM 17-beta-estradiol (AID 1259244); also: nearly all actives have a fitted effect of over 50% in size; also: potency is read from the fitted curve at half-maximal effect
Sequence of Estrogen receptor (Homo sapiens) (P03372 whole entry, looked up): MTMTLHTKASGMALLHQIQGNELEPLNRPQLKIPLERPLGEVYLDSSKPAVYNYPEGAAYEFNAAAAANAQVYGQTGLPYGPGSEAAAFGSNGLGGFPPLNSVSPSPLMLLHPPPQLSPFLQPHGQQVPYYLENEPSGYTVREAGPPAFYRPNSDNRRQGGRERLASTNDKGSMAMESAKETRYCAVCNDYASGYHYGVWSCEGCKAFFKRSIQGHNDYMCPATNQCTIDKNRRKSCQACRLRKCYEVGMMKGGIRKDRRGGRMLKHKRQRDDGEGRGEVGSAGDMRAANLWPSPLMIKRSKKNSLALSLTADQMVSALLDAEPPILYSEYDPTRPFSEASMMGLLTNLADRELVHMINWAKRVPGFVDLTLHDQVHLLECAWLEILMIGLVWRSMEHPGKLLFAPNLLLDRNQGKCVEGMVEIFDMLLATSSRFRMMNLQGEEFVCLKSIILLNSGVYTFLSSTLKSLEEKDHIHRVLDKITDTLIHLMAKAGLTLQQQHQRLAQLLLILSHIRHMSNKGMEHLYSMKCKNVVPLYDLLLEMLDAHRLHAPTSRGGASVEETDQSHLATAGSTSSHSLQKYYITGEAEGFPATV
How it was run: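 Quantitative high-throughput screen in VM7Luc4E2 cells: compound plus 0.1 nM E2 (final), 22 h, 37C, 5% CO2; ONE-Glo added, 30 min room temperature, luminescence measured.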

[4] = qHTS assay to identify small molecule phospholipidosis (PLD) inducers (AID 1259344; active = well fitted curve in the direction sought with a large enough effect; an effect the other way counts as inactive or inconclusive)
How it was run: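 HepG2 cells on collagen I, attached 4 h at 37 C, were co-treated with compound and LipidTOX Red dye for 24 h at 37 C, then fixed with paraformaldehyde plus Hoechst 33342 and imaged by high-content microscopy for phospholipid accumulation.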

[5] = qHTS assay to identify small molecule HDAC inhibitors (AID 1259364); also: top concentration of the series differs between compounds; nearly all actives have a fitted effect of over 45% in size
How it was run: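 Endogenous HDAC class I/II activity was measured in wild-type HCT-116 cells by HDAC-Glo luminescence after 2 h compound treatment.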

[6] = qHTS assay to identify small molecule HDAC inhibitors - cell viability counter screen (AID 1259365); also: series mostly up to about 92 µM; nearly all actives have a fitted effect of over 50% in size
How it was run: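 Following a 2hr exposure of overnight-plated wild-type HCT-116 cells to DMSO-delivered compounds, CellTiter-Glo was added and luminescence recorded after 30min at room temperature.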

[7] = qHTS assay to identify small molecule agonists of the sonic hedgehog signaling (Shh) pathway - cell viability counter screen (AID 1259366); also: nearly all actives have a fitted effect of over 50% in size
How it was run: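 After a 4hr attachment at 37C, NIH/3T3 cells bearing an integrated Gli1-driven luciferase reporter were dosed with compounds. Treatment lasted 24hr, with the final hour including CellTiter-Fluor for a fluorescence viability measurement.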

[8] = qHTS assay to identify small molecule antagonists of the sonic hedgehog signaling (Shh) pathway - cell viability counter screen (AID 1259367); also: nearly all actives have a fitted effect of over 55% in size
How it was run: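 NIH/3T3-derived Gli1-Luc reporter cells (2,000 per well) rested 4 hr at 37 C, then received DMSO compounds plus conditioned medium. After 23 hr of treatment, CellTiter-Fluor was added for 1 hr at 37C and fluorescence read.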

[9] = target: Estrogen receptor beta (Homo sapiens) (UniProt Q92731); assay: qHTS assay to identify small molecule agonists of the estrogen receptor beta (ER-beta) signaling pathway (AID 1259377; active = well fitted activation curve with a large enough effect in the signal ratio in the repeat runs, not every such curve was filed as active; the % refers to the signal ratio)
Sequence of Estrogen receptor beta (Homo sapiens) (Q92731 whole entry, looked up): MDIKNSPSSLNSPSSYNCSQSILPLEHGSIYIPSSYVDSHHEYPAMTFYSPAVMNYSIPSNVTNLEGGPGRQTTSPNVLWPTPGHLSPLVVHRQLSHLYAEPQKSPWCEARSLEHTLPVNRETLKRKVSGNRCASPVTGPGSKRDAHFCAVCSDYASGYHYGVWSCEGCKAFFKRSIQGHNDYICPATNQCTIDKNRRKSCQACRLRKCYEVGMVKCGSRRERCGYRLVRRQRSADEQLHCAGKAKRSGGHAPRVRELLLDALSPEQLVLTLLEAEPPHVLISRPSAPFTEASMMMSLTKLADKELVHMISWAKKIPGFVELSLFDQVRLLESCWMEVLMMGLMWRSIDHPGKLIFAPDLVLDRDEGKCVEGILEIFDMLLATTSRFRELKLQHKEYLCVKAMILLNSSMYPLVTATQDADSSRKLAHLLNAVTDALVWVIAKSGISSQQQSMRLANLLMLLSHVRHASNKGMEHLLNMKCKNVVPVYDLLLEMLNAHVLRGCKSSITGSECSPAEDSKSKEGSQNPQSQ
How it was run: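 In HEK293T cells bearing a UAS-beta-lactamase reporter under ER-beta control, DMSO-delivered compounds were incubated for 16 hr at 37C. Activity was detected as fluorescence 2 hours after LiveBLAzer B/G FRET substrate addition.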

[10] = qHTS assay to identify small molecule agonists of the androgen receptor (AR) signaling pathway in the presence of an antagonist - cell viability counter screen (AID 1259379);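 also: MDA-kb2 human breast cancer cells carrying an MMTV luciferase reporter; series mostly up to about 92 µM; nearly all actives have a fitted effect of over 25% in size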
How it was run: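 In MDA-kb2 cells (human breast carcinoma, MMTV-luciferase), compounds at 15 concentrations plus 3.0uM nilutamide; 16 hr, 37C, 0% CO2; CellTiter-Fluor fluorescence read for viability.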

[11] = qHTS assay to identify small molecule agonists of the estrogen receptor beta (ER-beta) signaling pathway - cell viability counter screen (AID 1259380); also: nearly all actives have a fitted effect of over 30% in size
How it was run: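 Viability of ER-beta-UAS-bla HEK293T cells was determined by CellTiter-Glo luminescence following 16 hr treatment with test compounds at 37C.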

[12] = qHTS assay to identify small molecule antagonists of the estrogen receptor beta (ER-beta) signaling pathway - cell viability counter screen (AID 1259382); also: series mostly up to about 92 µM; nearly all actives have a fitted effect of over 55% in size
How it was run: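 Tox21 10K library tested in qHTS format on ER-beta-bla HEK293T cells stimulated with 1nM E2; 16 hr treatment at 37C. Same-well CellTiter-Glo luminescence served as the cell viability measure.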

[13] = target: Estrogen receptor (Homo sapiens) (UniProt P03372); assay: qHTS assay to identify small molecule agonists of the estrogen receptor alpha (ER-alpha) signaling pathway in the presence of an antagonist (AID 1259383; calls by dose curve; also: top concentration of the series differs between compounds; nearly all actives have a fitted effect of over 15% in size)
How it was run: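 In VM7Luc4E2 cells, 4,000 per well, compounds at 15 concentrations were co-incubated 22hr at 37C with 10.0nM final ICI-182,780. Luminescence from the stably transfected 4×ERE-luciferase reporter was recorded 30min after ONE-Glo addition.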

[14] = target: Thyrotropin receptor (Homo sapiens) (UniProt P16473); assay: qHTS assay to identify small molecule antagonists of the thyroid stimulating hormone receptor (TSHR) signaling pathway (AID 1259385; calls by dose curve; also: nearly all actives have a fitted effect of over 20% in size)
Sequence of Thyrotropin receptor (Homo sapiens) (P16473 whole entry, looked up): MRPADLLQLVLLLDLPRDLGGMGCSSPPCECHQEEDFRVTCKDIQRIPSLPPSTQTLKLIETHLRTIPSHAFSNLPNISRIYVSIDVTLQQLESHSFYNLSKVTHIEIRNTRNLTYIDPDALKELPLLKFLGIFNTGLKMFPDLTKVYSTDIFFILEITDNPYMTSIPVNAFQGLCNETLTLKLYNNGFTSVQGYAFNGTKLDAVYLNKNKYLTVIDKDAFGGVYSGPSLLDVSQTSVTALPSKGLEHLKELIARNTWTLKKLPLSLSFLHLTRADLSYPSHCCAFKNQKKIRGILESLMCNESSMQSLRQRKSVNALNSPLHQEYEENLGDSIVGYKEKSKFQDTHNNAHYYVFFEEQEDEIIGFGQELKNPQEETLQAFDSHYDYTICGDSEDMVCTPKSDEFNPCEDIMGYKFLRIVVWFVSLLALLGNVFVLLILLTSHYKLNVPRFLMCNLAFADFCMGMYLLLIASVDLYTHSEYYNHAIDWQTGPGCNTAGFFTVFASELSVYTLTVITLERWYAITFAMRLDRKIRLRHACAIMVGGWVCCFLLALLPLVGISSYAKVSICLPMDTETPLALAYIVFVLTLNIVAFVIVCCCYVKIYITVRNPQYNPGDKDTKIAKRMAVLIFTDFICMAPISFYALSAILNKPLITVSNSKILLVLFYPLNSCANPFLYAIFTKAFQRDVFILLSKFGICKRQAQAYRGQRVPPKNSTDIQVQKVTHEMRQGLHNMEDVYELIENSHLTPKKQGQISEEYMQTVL
How it was run: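 TSHR-HEK293 cells were plated and held 18 h at 37C/5% CO2, then given compound plus Ro20-1724 and stimulated with TSH at 1.5 ng/mL final. After 30 min at room temperature, cAMP was detected with cAMP-d2/anti-cAMP-cryptate (1 h) by fluorescence.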

[15] = qHTS assay to identify small molecule antagonists of the sonic hedgehog signaling (Shh) pathway (AID 1259369; calls by dose curve; also: nearly all actives have a fitted effect of over 45% in size)
How it was run: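 Screening used 3T3Gli1-Luc cells at 2,000 per well, compounds delivered in DMSO, and conditioned medium as agonist stimulus; plates incubated 24hr at 37 C and 5% CO2 before a 30min luciferase step.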

[16] = target: Estrogen receptor beta (Homo sapiens) (UniProt Q92731); assay: qHTS assay to identify small molecule antagonists of the estrogen receptor beta (ER-beta) signaling pathway (AID 1259378; active = well fitted inhibition curve with a large enough effect in the signal ratio in the repeat runs, not every such curve was filed as active; the % refers to the signal ratio)
How it was run: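 ER-beta-UAS-bla HEK293T (GripTite) cells in 2% charcoal-stripped FBS medium were preincubated 6 hr at 37C, dosed with compound, then stimulated with 1 nM E2 (final) for 16 hr; beta-lactamase reporter read by B/G FRET fluorescence after 2 hr substrate loading.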

[17] = qHTS assay to identify small molecule agonists or antagonists of the thyroid stimulating hormone receptor (TSHR) signaling pathway - wild type cell line counter screen (AID 1259384; calls by dose curve; also: potency is read from the fitted curve at half-maximal effect)
How it was run: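 Wild-type HEK293 cells were plated 18 h at 37 C/5% CO2, pin-dosed with compound plus Ro20-1724 medium, held 30 min at room temperature, then given cAMP-d2 and anti-cAMP-cryptate; fluorescence was read after 1 h. Fifteen concentrations, triplicate.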

[18] = qHTS assay to identify small molecule agonists of the sonic hedgehog signaling (Shh) pathway (AID 1259368; calls by dose curve;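 also: NIH/3T3-derived 3T3Gli1-Luc cells carrying a stable Gli1-driven firefly luciferase reporter; series mostly up to about 92 µM; nearly all actives have a fitted effect of over 15% in size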)
How it was run: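 Luminescent signal was taken as a measure of Gli1-controlled luciferase expression in stably transfected NIH/3T3-derived cells that had been treated for 24 hr with compounds delivered in DMSO.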
% is scaled to controls: 0 for no effect and ±100 for the full control effect.

Cc1ncc2n1-c1ccc(Cl)cc1C(c1ccccc1F)=NC2
active: Potency [3] 10.6 µM
inactive: outcome [1] | outcome [2] | outcome [4] | Potency [5] | outcome [6] | Potency [7] | Potency [8] | outcome [9] | Potency [10] | Potency [11] | Potency [12] | Potency [13] | Potency [14]

O=C1CN=C(c2ccccc2)c2cc([N+](=O)[O-])ccc2N1
inactive: outcome [1] | outcome [2] | Potency [3] | outcome [4] | Potency [5] | outcome [6] | Potency [7] | Potency [8] | Potency [15] | outcome [9] | Potency [16] | Potency [10] | Potency [11] | Potency [12] | Potency [13] | Potency [17] | Potency [14]

Clc1cccc(N2CCNCC2)c1
inactive: outcome [1] | outcome [2] | Potency [3] | outcome [4] | Potency [5] | outcome [6] | Potency [7] | Potency [8] | outcome [18] | Potency [15] | Potency [16] | Potency [10] | Potency [12] | Potency [13] | Potency [17] | Potency [14]

CCc1cc2c(s1)-n1c(C)nnc1CN=C2c1ccccc1Cl
active: Potency [3] 18.8 µM
inactive: outcome [1] | outcome [2] | PLD induction [4] -2.33% [at 1.53 µM] | Potency [5] | outcome [6] | Potency [8] | outcome [18] | Potency [10] | Potency [11] | Potency [12] | Potency [13]

Cc1nnc2n1-c1sc(CCC(=O)N3CCOCC3)cc1C(c1ccccc1Cl)=NC2
inactive: outcome [1] | outcome [2] | Potency [3] | outcome [4] | Potency [5] | outcome [6] | Potency [7] | Potency [8] | outcome [18] | Potency [15] | Potency [10] | Potency [12] | Potency [13] | Potency [17] | Potency [14]

CNCC(=O)c1ccc(O)c(O)c1
inactive: outcome [1] | outcome [2] | Potency [3] | PLD induction [4] -2.28% [at 7.66 µM] | Potency [5] | outcome [6] | Potency [7] | Potency [8] | outcome [18] | Potency [15] | outcome [9] | Potency [16] | Potency [10] | Potency [11] | Potency [12] | Potency [13] | Potency [14]
active: Potency [17] 4.22 µM
